Giardia FBPA inh = Giardia lamblia aldolase inhibition | AID 2451 | 0.71% of 290,000 active | A8B2U2 | Potency, µM (doses to about 59.6 µM), hits mostly inhibitors | purified Giardia FBPA; note: nearly all actives have a fitted effect of over 55% in size
Target sequence (A8B2U2 whole entry, looked up): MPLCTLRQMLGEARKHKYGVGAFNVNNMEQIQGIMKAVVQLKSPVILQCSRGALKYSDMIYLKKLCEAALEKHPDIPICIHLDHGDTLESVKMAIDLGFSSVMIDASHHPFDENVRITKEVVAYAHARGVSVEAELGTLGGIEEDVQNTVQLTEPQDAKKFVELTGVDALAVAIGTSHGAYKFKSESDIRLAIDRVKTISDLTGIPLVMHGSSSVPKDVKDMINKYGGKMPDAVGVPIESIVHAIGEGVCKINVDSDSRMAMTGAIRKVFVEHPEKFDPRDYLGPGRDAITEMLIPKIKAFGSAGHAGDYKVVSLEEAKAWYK
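40 nM FBPA preincubated 10 min at RT with compound (up to 57.5 uM final), then substrate plus GAPDH/TPI/NAD/arsenate coupling and diaphorase/resazurin added. Fluorescence read after 20 min at RT, 525/598 nm.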
Pf growth 48h = P. falciparum growth inhibition at 48 hours (one generation); P. falciparum luciferase growth in erythrocytes, 48 h; Potency, µM (doses to about 28.7 µM), most hits filed as inhibitors; 5.9% of 310,000 active; AID 504832
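First compound was added to culture medium, then infected red cells at 0.1% parasitemia and 2% hematocrit (final). After incubation at 37 C under 5% CO2, luciferase detection reagent was dispensed and light output recorded.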
Sm TGR block = blocks Schistosoma mansoni thioredoxin glutathione reductase | Q962Y6 | purified TGR, DTNB reduction, TNB absorbance 405 nm | Potency, µM (highest dose often 114 µM), actives largely listed as inhibitors | 3% of 360,000 active | AID 485364; note: nearly all actives have a fitted effect of over 60% in size
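TGR 20 nM + NADPH 100 uM (dispensed conc.), cpd preinc 15 min RT; start with NADPH (500 uM addition) then DTNB (15 mM addition). Kinetic TNB absorbance, 405 nm filter. Four-parameter Hill fit across titration.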
Pf growth 96h = P. falciparum growth inhibition at 96 hours | P. falciparum luciferase reporter growth, 96 h | AID 504834 | 6.9% of 320,000 active | Potency, µM (highest dose often 28.7 µM), most hits filed as inhibitors
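Luminescence readout: decreased luciferase signal marks inhibited growth of reporter-expressing P. falciparum in infected red cells (2% hematocrit, 0.05% parasitemia final), exposed to compound two generations (96 h, 37 C, 5% CO2).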
HCMV antiviral = human cytomegalovirus inhibition | HFF cells, HCMV-luciferase reporter, 72 h; stronger effect = lower value | 4.5% of 410,000 active | activity change, negative = inhibition, % at 57.5 µM; in the data active = activity change below about -60%; inconclusive = no clear call, values can overlap the other calls; inactive = above about -39%
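Two compound doses tested in HFFs infected with HCMV-luciferase, MOI 1 PFU/cell, 72 h at 37C. Lysate luminescence read with OneGlo; data normalized against buffer-only and 10uM Salinomycin inhibitor controls.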
Numbers stand for hits; - = inactive; ? = inconclusive; . = no result given; + = active, no number; ! = not confirmed by another sample; [ ] = remark or other dose. Rows were chosen to be rich in hits. Some 14% of all compounds tested hit in one or more screens of this group. Unless noted, calls come from the whole dose curve; as a rule, active = well fitted curve in the direction sought with a large enough effect; inconclusive = small, poorly fitted or top-dose-only effect, or another doubt; inactive = no such curve, though single readings can be large; an effect the other way counts as inactive or inconclusive.

SMILES	Giardia FBPA inh	Pf growth 48h	Sm TGR block	Pf growth 96h	HCMV antiviral
O=C(NCc1ccccc1)c1ccc(CNS(=O)(=O)c2ccc(Br)cc2)cc1	.	.	-	.	-
Cc1ccc(-n2nc3c(N4CCC(C(=O)N5CCC(C(N)=O)CC5)CC4)nnc(C)c3c2C)cc1	-	?	-	-	-61.4
COc1ccc(C2C(C(=O)Nc3ccccc3)=C(C)Nc3nc(CCCO)nn32)cc1 (centres undefined)	-	-	-	13µM	-
CCC(C)NC(=O)c1ccc(N2CC3CC(C2)c2cccc(=O)n2C3)c(NC(=O)c2ccc(Br)o2)c1 (centres undefined)	-	?	-	9.3µM	-
CC(=O)Nc1nc2n(n1)C(c1ccc(F)cc1)C=C(c1ccccc1)N2 (centres undefined)	-	?	3.16µM	-	-
c1ccc(CN2c3ccccc3-c3nc4ccccc4n3C2c2ccccn2)cc1 (centres undefined)	.	7.4µM	-	4.1µM	?
CCCn1c(SCC(=O)Nc2cc(C(=O)O)ccc2C)nc2sc3c(c2c1=O)CCC3	.	-	-	-	-
CC(C)(C)c1cc(C2=CSC3=NCCN23)cc(C(C)(C)C)c1O	?	?	-	4.7µM	.
CC(=O)c1ccc(OC(=O)/C=C/c2ccccc2)cc1	-	-	-	10.4µM	-
Cc1cc(S(=O)(=O)Nc2cccc([N+](=O)[O-])c2)c(C)s1	-	-	-	2.1µM	-
Cc1ccc(S(=O)(=O)Nc2ccccc2C(=O)N2CCCCCC2)cc1	-	-	-	?	-
N#CC(CC(=O)OCc1ccccc1)NC(=O)OCc1ccccc1 (centres undefined)	.	.	.	.	-
O=C(NCCO)c1cc(-c2cc(C(=O)NCCO)c3ccccc3n2)nc2ccccc12	?	-	-	-	-
CN(C)NC(=O)c1ccc([N+](=O)[O-])s1	-	10.4µM	-	11.7µM	-
CN1CCN(Cc2cn[nH]c2-c2ccc(F)cc2F)[C@@H](c2ccccc2)C1	-	-	-	2.6µM	-
NC(=O)c1ccc(OCC(F)(F)C(F)(F)C(F)(F)C(F)(F)C(F)(F)C(F)F)cc1	-	-	-	11.7µM	-
O=C(Cc1cccc(C(F)(F)F)c1)N1CCCC1	-	-	-	-	-
COc1ccc(NS(=O)(=O)c2cc(NC(=O)C(CC(C)C)NC(N)=O)ccc2N2CCOCC2)cc1 (centres undefined)	.	.	.	.	-68
O=C(CN1CCN(S(=O)(=O)c2ccccc2)CC1)Nc1ccnn1C1CCCC1	.	?	-	-	-
CCN1CCN(c2cc(C)c3cc(NC(=S)N4CCC5(CC4)OCCO5)ccc3n2)CC1	-	?	-	?	-
CC1(C)CC(=O)C=C(N2CCN(C3=CC(=O)CC(C)(C)C3)CC2)C1	-	-	-	.	.
CCN(CC)CCN(Cc1cc2cc3c(cc2[nH]c1=O)OCCO3)C(=O)NC1CCCCC1	-	-	-	-	-
Cc1ccc(NC2CCCN(C(=O)CSc3ccncc3)C2)cc1C (centres undefined)	.	-	-	13µM	-
COc1ccc(NC(=O)c2cnn(-c3ccc(C)c(C)c3)c2C2CCNCC2)cc1OC	.	.	44.7µM	.	-
CC[C@]1(c2ccccc2OC)ON(c2ccccc2C(F)(F)F)C1=O	.	0.52µM	-	0.41µM	-
SMILES	Giardia FBPA inh	Pf growth 48h	Sm TGR block	Pf growth 96h	HCMV antiviral
FC(F)(F)c1ccccc1-c1nc(NCc2cccs2)c2ccccc2n1	-	.	.	.	.
COc1ccccc1NC(=O)CSC1CC(=O)N(c2ccc3c(c2)OCO3)C1=O (centres undefined)	-	-	13µM	-	-
O=C(NC(=S)N1CCOCC1)c1cn(-c2ccccc2)nc1-c1ccc(F)cc1	.	?	-	11.7µM	-
CCc1cccc(NC(=O)CN(c2ccc(C)cc2)S(=O)(=O)c2cccs2)c1	.	.	-	.	?
Cc1cccc2sc(N3CCN(C(=O)c4ccco4)CC3)nc12	.	.	-	.	-
COc1ccc2c3c(n(C)c2c1)[C@@H](CO)N(S(C)(=O)=O)CC31CCN(C(=O)C2CCCC2)CC1	.	.	.	.	-
O=C1NCCCc2c1oc1ccc(O)cc21	-[12.9 µM]	?	-	-	-63
COc1ccc(N(CC(=O)Nc2ccc(S(=O)(=O)N3CCOCC3)cc2)S(=O)(=O)c2ccccc2)cc1	-	10.4µM	-	.	-
O=C(Nc1ccc(N2CCCC2)c(Cl)c1)c1ccco1	-	-	-	-	-89.6
CN1CCN(S(=O)(=O)c2ccc(Nc3ccc(F)cc3)c([N+](=O)[O-])c2)CC1	.	-	-	-	?
CCOc1ccc2nc(Cl)c(C3CC(c4ccco4)=NN3S(C)(=O)=O)cc2c1 (centres undefined)	-	?	32µM	?	-
COc1ccc(NC(=O)CN(C)S(=O)(=O)c2ccc3c(c2)c(=O)n(C)c(=O)n3C)cc1	.	-	-	13µM	-
CCOC(=O)Cn1nnnc1C(CC)N(Cc1ccccc1)Cc1cc2cc(C)ccc2[nH]c1=O (centres undefined)	-	.	-	?	-
CCc1cc(=O)oc2cc3occ(-c4ccc(OC)c(F)c4)c3cc12	-	?	-	-	-68
COc1ccc2c(c1)sc1ncc(C(=O)NCc3cccc(C)c3)c(=O)n12	.	.	-	.	-
NNC(=O)c1[nH]c2ccc(Br)cc2c1-c1ccccc1	-	?	-	?	-96
O=C(NCCc1ccccn1)c1nc(Cn2ccc([N+](=O)[O-])n2)no1	-	-	-	?	-
Cc1cccc(Nc2nnc(-n3nc(C)cc3C)c3ccccc23)c1	.	.	-	.	-
COc1ccc(NC(=O)CSc2ccccc2)cc1S(=O)(=O)N1CCOCC1	.	-	-	12µM	-
CC1CC2(CCCC2)Nc2ccc(F)cc21 (centres undefined)	?	-	40µM	-	?
O=C(NNC(=S)NC(=O)c1cccnc1)c1ccc(Cl)cc1	-	?	-	-	-
Nc1cc(-c2cccc(F)c2)nn1S(=O)(=O)c1cccc2nsnc12	-	-	-	1.65µM	-101.4
COc1ccccc1-c1nnc2sc(COc3ccc(F)cc3)nn12	-	1.47µM	-	-	-
COc1ccc2c(c1)O[C@H](c1ccc3c(c1)OCO3)[C@@H](OC(=O)NCCOc1ccccc1)C2=O	-	.	.	.	.
CCCCn1c(N)c(N(CCC(C)C)C(=O)c2oc3ccc(OCC)cc3c2C)c(=O)[nH]c1=O	.	?	-	?	-
SMILES	Giardia FBPA inh	Pf growth 48h	Sm TGR block	Pf growth 96h	HCMV antiviral
COc1cc(C(=O)Nc2ccc(S(=O)(=O)Nc3nccc(C)n3)cc2)c([N+](=O)[O-])cc1OC	-	-	-	?	?
Cc1ccc(-n2c(SCC(=O)N3CCC(C)CC3)nc3c([nH]c4ccccc43)c2=O)cc1	.	.	-	.	-
O=C(O)C1(c2ccccc2)CCN(S(=O)(=O)c2ccc(Cl)cc2)CC1	-	-	-	?	-
CCCCCCCCCCCCCCCC(=O)C(F)(F)F	-	.	.	.	.
CCCCNc1c(-c2ccc(OC)c(SC(C)CC)c2)nc2cc(C)ccn12 (centres undefined)	.	.	.	.	-79!
CCOc1ccc(NC(=O)Cn2nnc(C(=O)NCCc3ccccc3)c2N)cc1	.	.	-	.	-
